In PubChem BioAssay (Tox21):
Inconclusive results are not listed. Entries that show only a call come without a potency. Values without a mark were called inactive. The source made the active and inactive calls. Calls follow the shape of the dose curve; as a rule, active = well fitted cell-killing curve with a large enough effect in the repeat runs (not every such curve was filed as active); inconclusive = weak or mixed curves, or effect the other way; inactive = no such curve, though single readings can be large or run the other way.

Assay: qHTS assay to identify small molecule antagonists of the farnesoid-X-receptor (FXR) signaling pathway - cell viability counter screen (AID 743221); also: nearly all actives have a fitted effect of over 50% in size
Conditions: FXR-bla HEK293T viability, CellTiter-Glo luminescence, 16 h; series mostly up to 62.6 µM; activity change, negative = cytotoxicity: at the top concentration
From the text: National Center for Advancing Translational Sciences [NCATS]
NIH Chemical Genomics Center [NCGC]
U.S. Environmental Protection Agency [EPA]
National Institutes of Environmental Health Sciences [NIEHS]
National Toxicology Program [NTP]
U.S. Food and Drug Administration [FDA]
The farnesoid-X-receptor (FXR), a nuclear hormone receptor, is highly expressed in liver, intestine, kidney and adrenal cortex. Natural ligands of FXR are the bile acids (Cholic acid, Chenodeoxy cholic acid etc). FXR is an important regulator of diverse metabolic pathways, including the bile acid homeostasis, lipid and glucose metabolisms. FXR regulates the expression of target genes by binding either as a monomer or as a heterodimer with the retinoid X receptor (RXR). Numerous studies have reported that FXR exerts protective function during cholestasis, diabetes, liver regeneration, and cancer. To identify compounds that inhibit FXR signaling, GeneBLAzer FXR-UAS-bla HEK 293T cell line (Invitrogen, Carlsbad, CA) containing a beta-lactamase reporter gene under the control of a UAS response element was used to screen the Tox21 10K compound library. The cytotoxicity of the Tox21 compound library against the FXR-bla cell line was tested in parallel by measuring the cell viability using CellTiter-Glo assay in the same wells.
Tox21 Assay Protocol Summary:
FXR-bla cells were dispensed at 5000 cells/5uL/well in 1536-well black wall/clear bottom plates using a Multidrop Combi (Thermo Fisher Scientific, Waltham, MA) dispenser. After the assay plates were incubated at 37 C and 5% CO2 for 5 h, 23 nL of compounds dissolved in DMSO, positive controls or DMSO only was transferred to the assay plate by a Pintool station (Kalypsys, San Diego, CA), followed by addition of 1 uL Chenodeoxycholic acid (50 uM, final concentration in the wells). The assay plates were incubated at 37C for 16 h. After 1 uL of LiveBLAzerTM B/G FRET substrate was added using a Bioraptr Flying Reagent Dispenser (FRD) workstation (Beckman Coulter, Indianapolis, IN), the plates were incubated at room temperature for 2 h, and fluorescence intensity was measured by an Envision plate reader (PerkinElmer, Shelton, CT). For cell viability readout that measures cytotoxicity, 4uL/well of CellTiter-Glo reagent was added into the assay plates using a Bioraptr FRD. After 30 min incubation at room temperature, the luminescence intensity in the plates was measured using a ViewLux plate reader (PerkinElmer).

| Structure (SMILES) | Potency | activity change, negative = cytotoxicity |
| --- | --- | --- |
| CC(C)(O)C(=O)Nc1ccc([N+](=O)[O-])c(C(F)(F)F)c1 | inactive | – |
| Oc1ccc(Cl)cc1Cl | inactive | – |
| CC(C)(C#N)N=NC(C)(C)C#N | inactive | – |
| [CH3][Sn]([Cl])([Cl])[Cl] | inactive | – |
| CCCCCCCCCc1ccc(O)cc1 | – | 3.2% [at 81.1 µM] |
| NN=C(N)N | inactive | – |
| S=c1[nH]c2ccccc2[nH]1 | inactive | – |
| O=C(O)CF | inactive | – |
| CCNCC | inactive | – |
| ClC(Cl)(Cl)Br | inactive | – |
| CCOP(=S)(OCC)SCSC(C)(C)C | inactive | – |
| O=[N+]([O-])c1ccc(Nc2ccccc2)cc1 | – | 5.6% [at 81.1 µM] |
| CC(O)CN(CC(C)O)CC(C)O (stereo not given) | inactive | – |
| Cc1cc(Cl)ccc1N=CN(C)C | inactive | – |
| CC(C)(O)C#N | inactive | – |
| CCC(=O)Nc1ccc(Cl)c(Cl)c1 | inactive | – |
| COc1ccc(CO)cc1 | inactive | – |
| CC1CC(=O)O1 (stereo not given) | inactive | – |
| CC(C)Nc1ccc(Nc2ccccc2)cc1 | inactive | – |
| Oc1ccc(Cl)cc1Cc1ccccc1 | inactive | – |

| Structure (SMILES) | Potency | activity change, negative = cytotoxicity |
| --- | --- | --- |
| OC(c1ccc(Cl)cc1)(c1cncnc1)c1ccccc1Cl (stereo not given) | inactive | – |
| Cc1cccc(N=Nc2ccc(N(C)C)cc2)c1 | inactive | – |
| CC(C)=CC1C(C(=O)OCN2C(=O)C3=C(CCCC3)C2=O)C1(C)C (stereo not given) | inactive | – |
| N#Cc1nn(-c2c(Cl)cc(C(F)(F)F)cc2Cl)c(N)c1S(=O)C(F)(F)F (stereo not given) | – | -16.4% [at 81.1 µM] |
| O=NN(c1ccccc1)c1ccccc1 | inactive | – |
| C[C@]12CC[C@H]3[C@@H](CCC4=CC(=O)CC[C@@H]43)[C@@H]1CC[C@@H]2O | inactive | – |
| NC(=O)CN1CCCC1=O | inactive | – |
| CCOP(=S)(OCC)OP(=S)(OCC)OCC | inactive | – |
| OCCOCCO | inactive | – |
| CC1(C)Cc2cccc(O)c2O1 | inactive | – |
| CC(C)Nc1nc(Cl)nc(NC(C)C)n1 | inactive | – |
| c1ccc2c(c1)Nc1ccccc1S2 | – | -9.87% [at 81.1 µM] |
| CS(=O)(=O)NC(=O)c1cc(Oc2ccc(C(F)(F)F)cc2Cl)ccc1[N+](=O)[O-] | inactive | – |
| CN(C)P(=O)(N(C)C)N(C)C | inactive | – |
| CCCCOCC1CO1 (stereo not given) | inactive | – |
| N#CCCCCC#N | inactive | – |
| CC(C)(c1ccc(OCC2CO2)cc1)c1ccc(OCC2CO2)cc1 (stereo not given) | – | -16.5% |
| COc1ccc(C=O)cc1OC | inactive | – |
| Clc1ccccc1-c1nnc(-c2ccccc2Cl)nn1 | inactive | – |
| COP(=S)(OC)Oc1ccc(S(=O)(=O)N(C)C)cc1 | inactive | – |
